Inconclusive results are not listed. Calls of active or inactive are those of the source. Rule for the calls, unless noted: active = hit-call score of the fitted dose curve at least 0.9, where 1 is the maximum; inactive = score below 0.9.
Columns and labels:
[1] = read-out: Monocyte Chemoattractant Protein-1 (MCP1), CCL2 (gene 6347); assay: BSK_LPS_MCP1: BioMAP Diversity Plus: LPS Assay for Monocyte Chemoattractant Protein-1 (MCP1) Biomarker Activity (AID 2283081); conditions: primary human HUVEC with PBMC; actives raise or lower the signal;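 for AC50: secreted MCP-1 protein quantified by ELISA in culture supernatant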
Procedure, shortened: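 Values derive from bidirectional fitting against DMSO of ELISA-measured MCP-1 in a human primary endothelial and mononuclear cell co-culture, 24 h after chemical addition under LPS activation.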

[2] = BSK_LPS_PGE2: BioMAP Diversity Plus: LPS Assay for Prostaglandin E2 (PGE2) Biomarker Activity (AID 2283082); conditions: primary human HUVEC with PBMC; actives raise or lower the signal;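 for AC50: secreted prostaglandin E2 measured by ELISA in LPS-stimulated co-culture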
Procedure, shortened: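 Endpoint derived from bidirectional curve fitting versus DMSO of ELISA-measured PGE2 in LPS-stimulated human primary vascular co-culture (HUVEC with PBMC) harvested at 24 h.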

[3] = read-out: Macrophage colony-stimulating factor (MCSF), CSF1 (gene 1435); assay: BSK_LPS_MCSF: BioMAP Diversity Plus: LPS Assay for Macrophage colony-stimulating factor (MCSF) Biomarker Activity (AID 2283083); conditions: primary human HUVEC with PBMC; actives raise or lower the signal
Procedure, shortened: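 Bidirectional fit versus DMSO of ELISA-measured M-CSF in co-cultured human umbilical vein endothelial cells and PBMC, sampled 24 h after dosing.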

[4] = read-out: Tissue Factor, F3 (gene 2152); assay: BSK_LPS_TissueFactor: BioMAP Diversity Plus: LPS Assay for Tissue Factor Biomarker Activity (AID 2283084); conditions: primary human HUVEC with PBMC; actives raise or lower the signal
Procedure, shortened: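 Read-out: CD142 ELISA, 24 h. System: LPS-driven human endothelial/PBMC co-culture. Analysis: up- or down-signal fitted against DMSO.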

[5] = read-out: Tumor necrosis factor (Homo sapiens) (UniProt P01375); assay: BSK_LPS_TNFa: BioMAP Diversity Plus: LPS Assay for Tumour Necrosis Factor alpha (TNFa) Biomarker Activity (AID 2283085); conditions: primary human HUVEC with PBMC; actives raise or lower the signal
Procedure, shortened: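 Primary human vascular co-culture of HUVEC and PBMC; TNFa ELISA 24 h after treatment, analysed as increase or decrease relative to DMSO control.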

[6] = read-out: Vascular cell adhesion molecule 1 (VCAM1), VCAM1 (gene 7412); assay: BSK_LPS_VCAM1: BioMAP Diversity Plus: LPS Assay for Vascular cell adhesion molecule 1 (VCAM1) Biomarker Activity (AID 2283086); conditions: primary human HUVEC with PBMC; actives raise or lower the signal
Procedure, shortened: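 Primary human vascular co-culture (umbilical vein endothelium plus PBMC) stimulated with LPS received chemical; 24 h later VCAM-1 was read by ELISA. Overt cytotoxicity was assessed by sulforhodamine B staining of parallel cultures at the same time point.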

CD40, CD40 (gene 958) = assay: BSK_SAg_CD40: BioMAP Diversity Plus: SAg Assay for CD40 Biomarker Activity (AID 2283088); conditions: primary human HUVEC with PBMC; actives raise or lower the signal
Procedure, shortened: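 Endpoint derived by fitting increases or decreases versus DMSO controls. CD40 is detected by fluorescence ELISA in a human vascular co-culture of endothelium and PBMC at 24 h.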

CD69, CD69 (gene 969) = assay: BSK_SAg_CD69: BioMAP Diversity Plus: SAg Assay for CD69 Biomarker Activity (AID 2283089); conditions: primary human HUVEC with PBMC; actives raise or lower the signal;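 for AC50: cell surface CD69 protein quantified by ELISA with fluorescence detection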
Procedure, shortened: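 Values derive from bidirectional fitting relative to DMSO vehicle. Cells: umbilical vein endothelium plus peripheral blood mononuclear cells, treated 24 h before fluorescent ELISA for CD69.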

[7] = read-out: Monocyte Chemoattractant Protein-1 (MCP1), CCL2 (gene 6347); assay: BSK_SAg_MCP1: BioMAP Diversity Plus: SAg Assay for Monocyte Chemoattractant Protein-1 (MCP1) Biomarker Activity (AID 2283090); conditions: primary human HUVEC with PBMC; actives raise or lower the signal
Procedure, shortened: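 MCP-1 levels in the endothelial–PBMC SAg co-culture were quantified by ELISA at 24 h post-dosing; both increases and decreases versus DMSO scored. Cytotoxicity monitored by SRB total protein in parallel cultures.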

[8] = read-out: E-selectin (Homo sapiens) (UniProt P16581); assay: BSK_SAg_Eselectin: BioMAP Diversity Plus: SAg Assay for Eselectin Biomarker Activity (AID 2283091); conditions: primary human HUVEC with PBMC; actives raise or lower the signal
Procedure, shortened: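 Endpoint values derive from bidirectional fitting relative to DMSO, using ELISA-measured E-selectin in a human vascular co-culture (umbilical vein endothelium plus PBMC) sampled 24 h after dosing.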

[9] = read-out: Monokine induced gamma interferon (MIG), CXCL9 (gene 4283); assay: BSK_SAg_MIG: BioMAP Diversity Plus: SAg Assay for Monokine induced gamma interferon (MIG) Biomarker Activity (AID 2283092); conditions: primary human HUVEC with PBMC; actives raise or lower the signal
Procedure, shortened: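 Values reflect bidirectional fitting of ELISA-measured MIG against DMSO vehicle, taken 24 h after dosing of a co-culture of human umbilical vein endothelial cells and peripheral blood mononuclear cells.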

[10] = BSK_SAg_PBMCCytotoxicity: PBMC Cytotoxicity Assessment in the BioMAP Diversity Plus: SAg Assay (AID 2283093); conditions: primary human HUVEC with PBMC;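 note: PBMC viability measured as Alamar Blue reduction fluorescence at 546/580 nm; fitted both ways against DMSO so a hit may be loss or gain of signal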;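 for AC50: PBMC superantigen activated with SEB plus TSST-1 one hour after compound addition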
Procedure, shortened: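 Human umbilical vein endothelial cells co-cultured with PBMC; PBMC (75,000/well) pre-treated with compound 1 h, then activated with SEB and TSST-1 (20 ng/mL final each) for 90 h. Alamar Blue added 6 h, fluorescence 546/580 nm; bidirectional fit versus DMSO.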

[11] = read-out: Interleukin-8 (IL8), CXCL8 (gene 3576); assay: BSK_SAg_IL8: BioMAP Diversity Plus: SAg Assay for Interleukin-8 (IL8) Biomarker Activity (AID 2283094); conditions: primary human HUVEC with PBMC; actives raise or lower the signal
Procedure, shortened: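 In this co-culture of human umbilical vein endothelium with peripheral blood mononuclear cells, IL-8 is assayed by ELISA at 24 h. DMSO serves as baseline for bidirectional curve fitting.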

[12] = BSK_SAg_Proliferation: Cell Proliferation Assessment in the BioMAP Diversity Plus: SAg Assay (AID 2283095); conditions: primary human HUVEC with PBMC;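 note: relative cell number as total protein by SRB absorbance in sub-confluent culture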
Procedure, shortened: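 Readout is SRB-stained protein (560 nm) in a primary human HUVEC and PBMC co-culture; sub-confluent cultures are read at 96 h. Activity is fitted bidirectionally using DMSO as baseline.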

[13] = BSK_SAg_SRB: Viability Assessment in the BioMAP Diversity Plus: SAg Assay (AID 2283096); conditions: primary human HUVEC with PBMC;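 note: cells read one day after compound addition; hits may be either gain or loss of signal compared with DMSO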
Procedure, shortened: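 Endothelial/PBMC primary human co-culture; compound 24 h; fix 10% TCA, stain 0.1% SRB, A560; protein content as cytotoxicity proxy; bidirectional curve fit, DMSO = baseline.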

[14] = biological target: human CYP19A1, CYP19A1 (gene 1588) (UniProt P11511); assay: NVS_ADME_hCYP19A1: NovaScreen (NVS) CYP450-related Enzyme Activity (ADME) Assay for human CYP19A1 (AID 2283098; active = hit-call score of the fitted dose curve at least 0.9, where 1 is the maximum)
Procedure, shortened: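 Cell-free enzyme assay with recombinant protein and a specific fluorogenic substrate, read by fluorescence intensity 0.5 h after dosing. Primary screen ran in duplicate at 10 uM; actives were retested in concentration series. Loss of signal versus acetonitrile baseline.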

[15] = biological target: human CYP1A1, CYP1A1 (gene 1543) (UniProt P04798); assay: NVS_ADME_hCYP1A1: NovaScreen (NVS) CYP450-related Enzyme Activity (ADME) Assay for human CYP1A1 (AID 2283100; active = hit-call score of the fitted dose curve at least 0.9, where 1 is the maximum)
Procedure, shortened: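 Inhibition of recombinant CYP1A1 turnover was assessed fluorometrically in a biochemical format 1 h after compound exposure. Testing began at 10 uM in duplicate and progressed to concentration series reaching 20 uM, with on-plate positive and negative controls.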

Sequence of human CYP19A1, CYP19A1 (gene 1588) (P11511 whole entry, looked up): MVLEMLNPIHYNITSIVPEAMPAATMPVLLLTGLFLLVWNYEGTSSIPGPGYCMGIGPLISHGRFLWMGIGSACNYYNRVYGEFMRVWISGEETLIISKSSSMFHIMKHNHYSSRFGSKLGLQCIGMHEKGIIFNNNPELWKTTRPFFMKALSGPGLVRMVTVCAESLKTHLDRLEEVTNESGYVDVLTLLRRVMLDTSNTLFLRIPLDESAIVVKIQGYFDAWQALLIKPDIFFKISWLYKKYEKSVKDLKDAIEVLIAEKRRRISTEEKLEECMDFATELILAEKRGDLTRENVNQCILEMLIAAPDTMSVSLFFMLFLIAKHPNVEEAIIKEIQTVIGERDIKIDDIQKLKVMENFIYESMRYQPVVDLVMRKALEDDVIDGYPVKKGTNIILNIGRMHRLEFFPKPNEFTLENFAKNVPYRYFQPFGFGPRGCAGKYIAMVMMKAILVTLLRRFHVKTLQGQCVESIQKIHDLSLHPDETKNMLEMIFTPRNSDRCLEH
Sequence of E-selectin (Homo sapiens) (P16581 whole entry, looked up): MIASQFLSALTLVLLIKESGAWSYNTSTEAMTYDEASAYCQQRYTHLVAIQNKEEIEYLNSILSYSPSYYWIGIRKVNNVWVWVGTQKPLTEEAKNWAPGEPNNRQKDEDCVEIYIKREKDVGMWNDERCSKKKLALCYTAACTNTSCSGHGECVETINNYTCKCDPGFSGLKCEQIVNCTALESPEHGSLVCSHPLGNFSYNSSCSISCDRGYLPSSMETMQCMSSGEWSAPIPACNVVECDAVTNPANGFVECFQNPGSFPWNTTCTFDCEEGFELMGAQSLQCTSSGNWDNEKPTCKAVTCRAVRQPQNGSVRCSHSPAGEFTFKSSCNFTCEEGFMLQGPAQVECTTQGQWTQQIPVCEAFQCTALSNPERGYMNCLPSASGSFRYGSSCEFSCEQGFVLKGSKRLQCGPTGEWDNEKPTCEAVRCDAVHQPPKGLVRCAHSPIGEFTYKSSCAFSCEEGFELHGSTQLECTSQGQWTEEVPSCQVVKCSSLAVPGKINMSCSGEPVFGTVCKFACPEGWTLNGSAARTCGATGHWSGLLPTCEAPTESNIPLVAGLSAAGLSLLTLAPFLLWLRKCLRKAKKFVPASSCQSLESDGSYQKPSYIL
Sequence of Tumor necrosis factor (Homo sapiens) (P01375 whole entry, looked up): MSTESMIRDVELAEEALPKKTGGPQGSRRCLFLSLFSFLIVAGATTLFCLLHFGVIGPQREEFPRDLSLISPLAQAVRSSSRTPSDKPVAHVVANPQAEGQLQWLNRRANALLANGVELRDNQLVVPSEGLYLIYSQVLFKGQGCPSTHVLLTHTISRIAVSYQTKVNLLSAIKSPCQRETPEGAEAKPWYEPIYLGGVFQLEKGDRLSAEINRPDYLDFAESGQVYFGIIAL
Sequence of human CYP1A1, CYP1A1 (gene 1543) (P04798 whole entry, looked up): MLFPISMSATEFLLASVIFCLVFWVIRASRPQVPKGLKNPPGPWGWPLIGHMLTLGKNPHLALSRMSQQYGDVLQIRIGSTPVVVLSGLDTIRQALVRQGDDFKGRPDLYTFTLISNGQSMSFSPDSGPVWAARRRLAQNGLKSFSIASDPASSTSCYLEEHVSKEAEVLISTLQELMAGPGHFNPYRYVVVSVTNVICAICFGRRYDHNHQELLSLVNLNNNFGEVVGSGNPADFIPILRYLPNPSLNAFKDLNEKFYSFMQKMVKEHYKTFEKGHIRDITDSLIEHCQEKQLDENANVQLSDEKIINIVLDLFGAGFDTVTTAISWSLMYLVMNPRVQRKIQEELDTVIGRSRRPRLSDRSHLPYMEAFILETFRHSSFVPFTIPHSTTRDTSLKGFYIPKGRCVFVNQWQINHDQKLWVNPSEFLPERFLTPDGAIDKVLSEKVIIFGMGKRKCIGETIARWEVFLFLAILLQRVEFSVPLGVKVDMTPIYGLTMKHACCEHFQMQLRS

## O=C(O)c1ccccc1C(c1ccc(O)cc1)c1ccc(O)cc1
[1]
  outcome: inactive
[2]
  outcome: inactive
[3]
  outcome: inactive
[4]
  outcome: inactive
[5]
  outcome: inactive
[6]
  outcome: inactive
CD40, CD40 (gene 958)
  outcome: inactive
CD69, CD69 (gene 969)
  outcome: inactive
[7]
  outcome: inactive
[8]
  outcome: inactive
[9]
  outcome: inactive
[10]
  outcome: inactive
[11]
  outcome: inactive
[12]
  outcome: inactive
[13]
  outcome: inactive
[14]
  outcome: inactive

## CCc1ccc(CCOc2ccc(CC3SC(=O)NC3=O)cc2)nc1 (stereo not given)
[1]
  outcome: inactive
[2]
  outcome: inactive
[3]
  outcome: inactive
[4]
  outcome: inactive
[5]
  outcome: inactive
[6]
  outcome: inactive
CD40, CD40 (gene 958)
  outcome: inactive
CD69, CD69 (gene 969)
  outcome: inactive
[7]
  outcome: inactive
[8]
  outcome: inactive
[9]
  outcome: inactive
[11]
  outcome: inactive
[12]
  AC50: 7.06 µM (active)
[13]
  outcome: inactive

## Cc1oc(-c2ccccc2)nc1CCOc1ccc(C[C@H](Nc2ccccc2C(=O)c2ccccc2)C(=O)O)cc1
[1]
  AC50: 16.1 µM (active)
[2]
  AC50: 8.83 µM (active)
[3]
  AC50: 30.6 µM (active)
[4]
  AC50: 31.6 µM (active)
[5]
  AC50: 30.4 µM (active)
[6]
  AC50: 33.1 µM (active)
CD40, CD40 (gene 958)
  AC50: 30 µM (active)
CD69, CD69 (gene 969)
  AC50: 14.4 µM (active)
[7]
  AC50: 24.1 µM (active)
[8]
  AC50: 31.5 µM (active)
[9]
  AC50: 38.9 µM (active)
[10]
  AC50: 28.9 µM (active)
[11]
  AC50: 15.8 µM (active)
[12]
  AC50: 19.3 µM (active)
[13]
  AC50: 18.8 µM (active)

## CCCCCCCCCCCCCC[N+](C)(C)C
[1]
  AC50: 5.01 µM (active)
[2]
  outcome: inactive
[3]
  AC50: 5.39 µM (active)
[4]
  AC50: 5.28 µM (active)
[5]
  AC50: 11 µM (active)
[6]
  AC50: 5.64 µM (active)
CD40, CD40 (gene 958)
  AC50: 2.15 µM (active)
CD69, CD69 (gene 969)
  AC50: 2.53 µM (active)
[7]
  AC50: 3.66 µM (active)
[8]
  AC50: 3.2 µM (active)
[9]
  AC50: 7.11 µM (active)
[10]
  AC50: 4.69 µM (active)
[11]
  AC50: 3.2 µM (active)
[12]
  AC50: 0.539 µM (active)
[13]
  AC50: 3.15 µM (active)

## CC(C)(C)c1cccc(C(C)(C)C)c1O
[1]
  outcome: inactive
[2]
  outcome: inactive
[3]
  outcome: inactive
[4]
  outcome: inactive
[5]
  outcome: inactive
[6]
  outcome: inactive
CD40, CD40 (gene 958)
  outcome: inactive
CD69, CD69 (gene 969)
  outcome: inactive
[7]
  outcome: inactive
[8]
  outcome: inactive
[9]
  outcome: inactive
[11]
  outcome: inactive
[12]
  outcome: inactive
[13]
  outcome: inactive

## c1ccc2cc3c(ccc4ccccc43)cc2c1
[1]
  outcome: inactive
[2]
  outcome: inactive
[3]
  outcome: inactive
[4]
  AC50: 0.587 µM (active)
[5]
  outcome: inactive
[6]
  outcome: inactive
CD40, CD40 (gene 958)
  outcome: inactive
CD69, CD69 (gene 969)
  outcome: inactive
[7]
  outcome: inactive
[8]
  outcome: inactive
[9]
  outcome: inactive
[10]
  outcome: inactive
[11]
  outcome: inactive
[12]
  outcome: inactive
[13]
  outcome: inactive
[14]
  outcome: inactive
[15]
  outcome: inactive

## CCc1nn(C2CCCCC2)c2cc(C3(C#N)CCC(C(=O)O)CC3)ccc12 (stereo not given)
[1]
  AC50: 10.1 µM (active)
[2]
  outcome: inactive
[3]
  AC50: 1.85 µM (active)
[4]
  outcome: inactive
[5]
  AC50: 0.358 µM (active)
[6]
  AC50: 2.43 µM (active)
CD40, CD40 (gene 958)
  AC50: 10.6 µM (active)
CD69, CD69 (gene 969)
  AC50: 5.47 µM (active)
[7]
  AC50: 4.61 µM (active)
[8]
  AC50: 1.78 µM (active)
[9]
  AC50: 28 µM (active)
[11]
  AC50: 2.73 µM (active)
[12]
  AC50: 12.5 µM (active)
[13]
  AC50: 11.5 µM (active)

Reference: PubChem BioAssay (EPA / NIEHS)
